Reference: the supplement of paper PMC10338343
± gives the standard deviation.

test system: MILI (PIWIL2) piRISC loaded with piRNA #1 (26 nt); assay: pre-steady-state target cleavage rate (min^-1); guide: piRNA #1 5'p-UGAGGUAGUAGGUUGUAUAGUAUCCA; MIWI and MILI are mouse PIWI proteins and EfPiwi is from a freshwater sponge; tags in brackets are library labels; higher = faster piRNA-guided slicing of the target; conditions: auxiliary factor: 500 nM mouse GTSF1
Method in brief: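 The pre-steady-state cleavage rate was derived from a burst-and-steady-state fit of Cleave-'n-Seq data. For these assays, 1 nM active affinity-purified piRISC loaded with a single synthetic guide was mixed with […] a transcribed, DNA-blocked target RNA library in HEPES–potassium acetate buffer at 33 °C, with or without 500 nM GTSF1 partner protein, for 0–8 or 0–960 min. Sequencing counts of uncleaved targets were normalised to depth and to weakly complementary targets, and k3 was capped at 0.0001 min^-1 after three trials were pooled.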
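Also: 1 nM active piRISC with 0.1 nM target library at 33 °C single turnover.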

Sequence	pre-steady-state target cleavage rate
GGAGACCUAUCAAUACAACCUAGUACCUCA	0.00718 ± 0.0036
GGAGACCUUACUAUACACCUACUACCUCA	0.00774 ± 0.0034
GGAGACCUAACUAUACAUCCUACUAGCUCA	0.162 ± 0.042
GGAGUGGAUACUUUACAACCUACUAGCUCA	0.0406 ± 0.0075
GGAGACCUAUGUAUACAACCUACUUCGUCA	0.0106 ± 0.0032
GGAGACCUUACUAUUCAACCUUCUACCUCA	0.00471 ± 0.0024
GGAGACCAUAGUAUACAACCUACUACCACA	0.133 ± 0.015
GGAGACCUAUCUUUACAACCAACUACCUCA	0.0039 ± 0.0033
GGAGACCUUACUUACAACCUACUACCUCA	0.0198 ± 0.0056
GGAGACCUAUGUAUACAACGUACUUCCUCA	0.0105 ± 0.0026
GGAGACCUAUCUAUACAACCUAAUACCUCA	0.0234 ± 0.0057
GGAGACCUAAGUAUAGAACCUACUACCUCA	0.0747 ± 0.013
GGAGACCUAUCAAUACAACCUACUACGUCA	0.0134 ± 0.0044
GGAGACCUAUGAUUACAACCUACUGACCUCA	0.00605 ± 0.0028
GGAGAGGAUACUAUACAACGAACUACCUCA	0.0031 ± 0.0019
GGAGACCUAUCUAAUCAACCUACUACCUCA	0.0267 ± 0.0037
GGAGUGGAUUCUAAACAACCUACUACCUCA	0.143 ± 0.0089
GGAGACCUAUGUAUACAACCUGCUACCUCA	0.0059 ± 0.0023
GGAGACCUAUCUAUACAACCUUCUACCUCA	0.00553 ± 0.0024
GGAGACCUAUCUAAACAACCUACAACCUCA	0.0563 ± 0.0063

Sequence	pre-steady-state target cleavage rate
GGAGACCUAUGUAUACAACCUACUACCUAA	0.0593 ± 0.0072
GGAGACCUAACUAUACAACCUACUGACCUCA	0.163 ± 0.04
GGAGACCUAUGAAUACAUCCUACUAGCUCA	0.00797 ± 0.0028
GGAGACCUAACUAUACAACCUACUACCGCA	0.197 ± 0.038
GGAGACCUAUGAUUACAACCUACGACCUCA	0.00452 ± 0.0036
GGAGACCUUACAAUACAACCUACUACGUCA	0.0615 ± 0.009
GGAGACCUUAGUAUUCAACCUACUACCUCA	0.089 ± 0.011
GGAGACCUAUGAAUACGACCUACUACCUCA	0.00583 ± 0.0037
GGAGACCUAUGAAUACAACCGACUACCUCA	0.00328 ± 0.003
GGAGACCUAUCUAUACAACCUAGUUCCUCA	0.0148 ± 0.0059
GGAGACCUAACUAGUACAACCUACUACCUCA	0.0828 ± 0.019
GGAGACGAUACUAUACAACCUAAUACCUCA	0.103 ± 0.015
GGAGACCUAUGAAUACAACGUACUACCACA	0.00353 ± 0.0029
GGAGACCUAUGAAUACAAGCAACUACCUCA	0.00265 ± 0.0026
GGAGAGGAUACUUUACUACCUACUACCUCA	0.161 ± 0.011
GGAGUGCAUACUAUACAAGCUACUACCUCA	0.213 ± 0.014
GGAGACCUAUGAUAACAACCUACUAACCUCA	0.00664 ± 0.002
GGAGACCUUACUAUUCAACCUACUACCACA	0.161 ± 0.016
GGAGUGCAUACUAAACAACCUACUACCUCA	0.147 ± 0.011
GGAGACCUUACUAUACUACCUACUUCCUCA	0.119 ± 0.019
